High-throughput results deposited in PubChem by National Center for Advancing Translational Sciences (NCATS).
Pf Dd2 growth – qHTS Primary assay for Inhibitors of Plasmodium falciparum Dd2 growth in vitro | P. falciparum Dd2 growth, SYBR Green, 72 h | 120,000 compounds, 4.3% hits | Potency, µM (doses to about 28.9 µM), most hits filed as inhibitors; active = well fitted inhibition curve with a large enough effect; also: nearly all actives have a fitted effect of over 65% in size
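Readout: SYBR Green fluorescence, 485 nm excitation, 535 nm emission, after ~16 h lysis at 37C. Before that, Dd2-infected red cells (2.5% hematocrit) grew 72 h with compound, 29 uM top final concentration.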
Numbers stand for hits; i = inactive; [ ] = remark or other dose. The full list was thinned out, with hits kept by preference.

SMILES | Pf Dd2 growth
CCc1cnc(N)nc1NCc1nc(C(=O)NC)no1 | i
O=C(c1ccco1)N1CCCCC1c1nc(CCOCC2CC2)no1 (stereo not given) | i
COCCCNC(=O)c1ccc(CSc2nc3cccnc3n2Cc2ccc(OC)cc2)cc1 | i
COc1cccc(CC(=O)N2CCCn3nc(C)c(-c4ccccc4Oc4ccccc4)c32)c1 | 13µM
Cc1ccc(-c2cc3c(=O)n(CCNC(=O)c4cccc(Cl)c4)ccn3n2)cc1C | i
CCN1C(=O)C2(CCN(C(=O)N(C)C)CC2)c2ccccc21 | i
CCOC(=O)C1CCN(C(=O)CC(c2ccc(OC)c(OC)c2)c2c[nH]c3c(CC)cccc23)CC1 (stereo not given) | 1.3µM
Cc1ccc([S+](=O)([O-])N2CC3(Cc4ccccc4N([S+](C)(=O)[O-])C3)C2)cc1 | i
O=C(NCC1CCOCC1)Nc1cc(F)cc(F)c1 | i
O=C(Cc1ccc(N(Cc2ccc(F)cc2)C(=O)c2ccco2)cc1)NCCc1ccccc1 | i
O=C(c1ccc(Cn2ccnc2)o1)N1CC2CC(C1)[C@H]1CCCC(=O)N1C2 (stereo not given in full) | i
COc1ccc(C(=O)NCCn2c(C)cnc2-c2ccncc2)cc1 | i
CCNC(=O)N[C@H]1C[C@@H](Cc2cc(-c3ccccc3)on2)C1(C)C | i
CC(=O)Nc1ccc(NC(=O)Cn2ccn3nc(-c4ccc(F)cc4)c(CO)c3c2=O)cc1 | i
O=C(c1cccc(Cl)c1)N1CCC(N(Cc2ccccc2)C2CCOCC2)CC1 | 5µM
CCC(C)C(=O)N1CCc2c(c(C(=O)O)nn2CCCc2ccccc2)C1 (stereo not given) | i
O=C(c1ccccn1)N1CC(=O)N(C2CCCCC2)CC(OCc2ccccc2)C1 (stereo not given) | i
O=C(NCCc1cnccn1)C1CCN(C(=O)C2CCC2)CC1 | i
CC1=C[C@@H](CNC(=O)c2cnccn2)[C@H](C(C)C)C[C@H]1Cc1nc2ccccc2n1C | 8.91µM
Cc1ccc(-c2cc(C(=O)NCc3cnn(C)c3C)c3cc(Br)ccc3n2)cc1 | 11µM
O=C(NCc1ccccc1)c1ccc(CS(=O)(=O)c2c(Cl)cccc2Cl)o1 | i
CNCc1cn(C2CCN(Cc3c(OC)ccc(F)c3F)CC2)nn1 | i
Cc1ccc(C)c(CN2CCC(CNC(=O)c3occc3C)C2)c1 (stereo not given) | i
CN(C)c1ccc(C(CNS(=O)(=O)c2ccc(Cl)cc2)N2CCCC2)cc1 (stereo not given) | 12.6µM
O=S(=O)(c1cnc[nH]1)N1CCC(c2nc(-c3ccccc3)no2)C1 (stereo not given) | i[5.79 µM]
SMILES | Pf Dd2 growth
CNC(=O)[C@H]1C[C@H](Oc2ccccc2)CN1C(=O)Nc1ccc(OC)cc1 | i
O=C(Nc1ccccc1)N1CCCC(CN2CCOCC2)CC1 (stereo not given) | i
CN(C)C(=O)c1cccnc1OC1CCN(C(=O)Nc2ccc(Cl)cc2F)C1 (stereo not given) | i
COc1cccc(-c2ncc3c(n2)OCCN(Cc2ccc(F)cc2F)C3=O)c1 | i
COc1cccc(N2C(=O)NC(=NC3CCCCC3)C23CCCN(C(=O)c2ccccc2F)C3)c1 (stereo not given) | i
CN1C(=O)CO[C@H](c2ccc(NC(=O)C(C)(C)C)cc2)[C@H]1CO | i
CN1CCCCC(CC(=O)Nc2ccc(F)c(F)c2)C1=O (stereo not given) | i
O=C(Nc1ccc2c(N3CCCC3)ncnc2c1)c1ccccc1Cl | 12.6µM
O=C1CC(c2ccccc2)N(C(=O)CNS(=O)(=O)c2cccnc2)CCCCCCN1 (stereo not given) | i
COc1ccc(-c2cc3ccc(O)c(CN4CCC(C)CC4)c3oc2=O)cc1OC | 2.5µM
CCC(CC)CN1CC2(CCN(C(=O)CCc3cnn(C)c3)CC2)OC1=O | i
Cc1ccc(-c2cccc(CN3C4CCC3CN(C(C)C)C4)c2)c(C)c1 | 10µM
c1cc2c(cc1CN1CCOCC1)CNCCO2 | 7.94µM
COCC1CN(S(=O)(=O)c2cccc(C#N)c2)CC12CCNCC2 (stereo not given) | i
CS(=O)(=O)N1CCC(OC2CCN(C(=O)Nc3ccccc3Cl)CC2)CC1 | i
O=C(Nc1ccc(Cl)cc1)N1CCCC(c2nn(-c3ccc(Cl)cc3)c(=O)[nH]2)C1 (stereo not given) | i
CCOc1ccccc1C1NC(=O)N(CC(=O)NCc2ccc(F)cc2)C2=C1C(=O)OC2 (stereo not given) | i
CSc1ccc(Cn2nnc(C(=O)Nc3ccc(C)cc3Cl)c2N)cc1 | i
O=C(NCc1ccco1)c1ccc2c(c1)N(Cc1ccccc1)C(=O)c1ccccc1S2 | i
O=C(NC1CCCc2c1[nH]c1ccc(F)cc21)c1cccs1 (stereo not given) | i
Cn1ncc(CN2CC[C@@H](c3ccc4c(c3)OCO4)[C@H](O)C2)c1C1CC1 | i
CCCN(CC1CCOC1)C(=O)c1c(F)cccc1Cl (stereo not given) | i[5.79 µM]
O=C1Cc2c(-c3ccc4ccccc4c3)n[nH]c2CN1Cc1ccccn1 | i
Cc1ccc([C@@H]2CN(C(=O)c3cn(CCN)nn3)C[C@H]2NC(=O)C2CC2)cc1 | i
Cc1ccc(CNC(=O)c2ccc3c(c2)N(Cc2ccccc2)C(=O)c2ccccc2S3(=O)=O)cc1 | i
SMILES | Pf Dd2 growth
CN1C[C@H](O)C[C@H]1c1nnc2n1CCN(S(=O)(=O)c1ccc(F)cc1)CC2 | i
NC1CCN(C(=O)C2CCN(c3nc(-c4ccccc4)nc4c3CCC4)CC2)C1 (stereo not given) | i
COc1ccc(Cn2c(C3CCN(C(=O)Cc4cccc(C)c4)CC3)n[nH]c2=O)cc1 | i
COc1ccc(Cl)cc1CN(C)c1cc(C2CC(N)C2)ncn1 (stereo not given) | 10µM
c1ccc(-c2noc(-c3nc(C4CC4)no3)n2)cc1 | i
COc1ccc(CCNC(=O)c2ccc3c(Cl)c4c(nc3c2)CCCC4)cc1OC | 11µM
CC(C)(C)c1cccc(CN2CCC3(CCNCC3)C2)c1O | 10µM
CCCCCn1c(-c2cccc(C)c2)nc2ccccc21 | i
O=C(CCc1ncc(-c2ccccc2)o1)Nc1ccc2c(c1)C(=O)N1CCC[C@H]1C(=O)N2 | i
NC(=O)[C@@H]1CCCN1CC[C@H]1CN(C(=O)C2CCCCC2)CC[C@H]1CC(=O)O | i
Cc1cc(Nc2ccc(Cl)cc2C)nc(-n2nc(C)cc2C)n1 | 3.5µM
